SARS PLpro yeast: qHTS of Yeast-based Assay for SARS-CoV PLP. S. cerevisiae expressing SARS-CoV PLpro, growth rescue. Potency, µM (top dose mostly 32.9 µM), for inactives: at the top dose activity, positive = growth rescue, hits mostly activators. 330,000 compounds, 0.19% hits. AID 485353, 2010; note: potency is the fitted concentration of half-maximal effect; 0% is about no effect; nearly all actives have a fitted effect of over 55% in size
Cycloheximide cs: Cycloheximide Counterscreen for Small Molecule Inhibitors of Shiga Toxin; cell reporter, cycloheximide protein synthesis inhibition counterscreen; max response, %; 300,000 compounds, 12% hits; in the data active = max response mostly above about 13%, no sharp cut-off; inactive = mostly below about 14%; note: read at 38.3 µM for the half of the compounds with a filed dose; 0% is about no effect
Pf growth 48h: Primary qHTS for delayed death inhibitors of the malarial parasite plastid, 48 hour incubation | P. falciparum luciferase growth in erythrocytes, 48 h | Potency, µM (series often up to 28.7 µM), for inactives: top-dose activity change, negative = inhibition, hits mostly inhibitors | 310,000 compounds, 5.9% hits | AID 504832, 2011; active = well fitted inhibition curve with a large enough effect; inconclusive = small, poorly fitted or top-dose-only effect, or another doubt; inactive = no such curve, though single readings can be large or run the other way; note: potency is the fitted concentration of half-maximal effect; % is set by controls: 0 for no effect and ±100 for the full control effect
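A one-generation exposure of luciferase-tagged malaria parasites in RPMI 1640/Albumax erythrocyte culture, 37 C and 5% CO2. Inhibition is inferred from decreased luminescence after adding detection reagent.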
Shiga toxin inh: A qHTS for Small Molecule Inhibitors of Shiga Toxin; Vero cells, Shiga toxin protein synthesis inhibition reporter; inhibition, % at 38.7 µM; 290,000 compounds, 9.2% hits; AID 2315, 2010; in the data active = inhibition mostly above about 28%, no sharp cut-off; inactive = mostly below about 43%; note: 0% is about no effect
Pf growth 96h: Primary qHTS for delayed death inhibitors of the malarial parasite plastid, 96 hour incubation; P. falciparum luciferase reporter growth, 96 h; Potency, µM (doses to about 28.7 µM), for the others: top-dose activity change, negative = inhibition, actives largely listed as inhibitors; 320,000 compounds, 6.9% hits; AID 504834, 2011; active = well fitted inhibition curve with a large enough effect; inconclusive = small, poorly fitted or top-dose-only effect, or another doubt; inactive = no such curve, though single readings can be large or run the other way; note: potency is the fitted concentration of half-maximal effect; % is set by controls: 0 for no effect and ±100 for the full control effect
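Erythrocytes infected with luciferase-expressing P. falciparum were dispensed at 2% hematocrit and 0.05% parasitemia (final), then incubated with compounds 96 hours at 37 C in 5% CO2. Luminescence after detection reagent addition reported growth.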
NS1 function inh: qHTS Assay for Inhibitors of Influenza NS1 Protein Function. Potency, µM (series often up to 46.1 µM), for the others: top-dose activity, positive = more growth. 270,000 compounds, 0.4% hits. AID 2326, 2010; note: potency is the fitted concentration of half-maximal effect; actives are rising curves; nearly all actives have a fitted effect of over 50% in size
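Compounds were scored for reversing the slow growth caused by influenza A NS1 in S. cerevisiae, measured by optical density at 600 nm. Assay medium contained 2% galactose at pH 6.0; NS1-free yeast of the same strain were the positive control.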
Starred values were filed as active, the others as inactive; ? = inconclusive; · = no result shown; [ ] = remark or other dose. Sampled rows, rich in hits. Any-hit rate of the full collection: about 21%. Unless noted, calls come from the whole dose curve.

SMILES	SARS PLpro yeast	Cycloheximide cs	Pf growth 48h	Shiga toxin inh	Pf growth 96h	NS1 function inh
CCc1ccccc1NC(=O)c1cc(-c2ccc(F)cc2)on1	-0.2%	20.6	21.0%	32.8	-0.2%	·
O=C(CSc1nc(-c2ccccc2)cs1)NC(=O)NCc1ccco1	-16.5%	24.7*	?	19.0	?	11.1%
COc1cc(S(=O)(=O)N(Cc2cccs2)CC2CCCO2)ccc1-n1cnnn1 (stereo not given)	-4.1%	-2.5	-18.3%	5.0	4.15µM*	-14.2%
COc1cc2c(cc1OC)C(c1ccc([N+](=O)[O-])cc1)NC(=O)C2 (stereo not given)	1.5%	-3.0	13.5%	-9.0	?	3.1%
Cn1c(CNc2nc(-c3ccccc3)cs2)nnc1SCC(=O)OC1CCCCC1	7.0%	-2.9	2.33µM*	7.8	?	-10.1%
CCC(=O)N/N=C/c1ccc(-c2ccc(Cl)cc2)o1	-1.8%	34.4*	50.6%	66.8*	?	-3.4%
O=C(c1ccco1)n1nc(NCc2ccccc2)nc1NCc1ccccc1	-2.7%	9.9*	-16.3%	37.2*	-25.5%	-48.3%
COc1ccc(CC(=O)Nc2cc(Cl)ccc2N2CCCC2)cc1	-0.3%	-2.1	?	-6.6	-24.9%	5.0%
CCCCC(=O)NC(c1ccc(C(C)C)cc1)c1ccc2cccnc2c1O (stereo not given)	7.08µM*	-3.0	1.65µM*	-2.8	17.0%	-106.8%
Cc1[nH]n(-c2ccccc2)c(=O)c1/C=N/NC(=O)C(C)C	-1.3%	12.7	?	27.6	?	1.3%
COc1ccc2c(-c3ccccc3)cc(=S)[nH]c2c1	-2.1%	5.8	?	-2.3	?	5.8%
Cc1ccc(/C=N/n2c(C)cc(C)c(C#N)c2=O)o1	-3.2%	-1.8	26.7%	0.8	6.3%	-11.8%
COc1ccc(N(CC(=O)NCc2ccc(C)cc2)S(=O)(=O)c2c(C)[nH]c(=O)[nH]c2=O)cc1	5.4%	-4.8	24.9%	-7.9	4.65µM*	-9.6%
O=C(NCc1ccco1)c1ccc2[nH]c(=O)c(=O)[nH]c2c1	11.4%	-3.9	21.0%	-5.3	41.2%	-7.8%
CC(C)N(Cc1nccn1C)C(=O)c1ccc2oc(CCCc3ccccc3)nc2c1	6.6%	4.2	-24.6%	-8.0	25.5%	9.1%
COc1ccc(OS(=O)(=O)Cc2ccccc2)cc1	-1.3%	20.4*	38.1%	41.1*	6.8%	1.6%
CCCCCNc1nc2sc3c(c2c(=O)n1-c1cccc(Cl)c1)CCN(C)C3	0.4%	-2.0	1.47µM*	-5.4	0.165µM*	9.5%
O=C(Nc1nc2cc3c(cc2s1)OCCO3)C1CCCCC1	1.9%	·	-34.6%	·	-9.9%	·
O=C(Nc1ccc(Oc2ccccc2)nc1)C1CCCCN1Cc1ccc(O)cc1 (stereo not given)	0.2%	19.5*	?	12.2	?	13.4%
COCCCNC(=O)CSc1nc2cc3c(cc2c(=O)n1CCCC(=O)NCc1ccc(OC)cc1)OCO3	0.2%	0.1	-16.5%	16.8	10.4µM*	·
CCCC(=O)Nc1sc2c(c1C(=O)Nc1ccccn1)CCCC2	0.3%	-1.3	?	-14.7	100.2%	-0.6%
CCOC(=O)Cc1csc(NC(=O)c2ccc(Cl)s2)n1	-4.3%	60.5*	·	54.2*	25.1%	-41.9%
O=C(CN(CC1CCCO1)C(=O)CCC(=O)Nc1nccs1)NCC1CCCO1 (stereo not given)	-2.3%	-2.3	0.5%	79.2	13.1µM*	3.5%
COc1cc(OC)c2c(-c3ccccc3)cc(=O)oc2c1C(CCN1CCCC1)c1ccc2c(c1)OCO2 (stereo not given)	-1.1%	-6.5	?	-7.7	8.28µM*	-1.5%
COC(=O)c1cnc(Oc2ccc(NC(=O)NC(=O)c3ccccc3Cl)cc2)cc1C(F)(F)F	0.4%	-2.4	77.0%	-8.3	40.8%	-0.9%
SMILES	SARS PLpro yeast	Cycloheximide cs	Pf growth 48h	Shiga toxin inh	Pf growth 96h	NS1 function inh
COc1cc(NS(=O)(=O)c2ccc(NC(=S)NC(=O)COc3ccccc3OC)cc2)nc(OC)n1	0.7%	-3.8	49.9%	-5.1	-20.3%	?
CCN(CC(=O)Nc1cccc(OC)c1)CC(=O)Nc1ccc(Br)c(C)c1	-5.3%	-2.5	?	3.5	-20.3%	-9.8%
N#CC1(NC(=O)CSc2nnc(Nc3ccccc3F)s2)CCCC1	-5.2%	·	?	·	11.7µM*	·
CC(=O)c1ccc(Nc2nc3ccc(C)cc3n3cnnc23)cc1	-0.4%	16.6*	-6.5%[0.00184 µM]	28.5	20.8%	4.0%
CCOCCCNC(=O)c1cccc(OC2CCN(S(C)(=O)=O)CC2)c1	3.7%	30.3*	27.7%	35.1*	-16.3%	-21.6%
CC(C)(C)C(=O)Cn1c(=N)n(Cc2ccccc2)c2ccccc21	-51.0%	-2.4	13.1µM*	3.0	?	-37.3%
CN(C)c1ccccc1C(=O)N1CCCC(Nc2ccc(F)cc2)C1 (stereo not given)	1.9%	-1.4	-9.5%	-13.5	13.1µM*	-3.7%
O=c1/c(=C\c2ccc(F)cc2)sc2n1CCCN=2	-3.3%	42.7*	360.3%	92.5*	314.5%	·
COc1ccc(S(=O)(=O)N2CCOCC2)cc1NC(=O)/C=C/c1ccc(F)cc1	-4.8%	·	?	·	?	·
CN(C)c1ccc(C(CC(=O)c2ccccc2)C2CCCCC2=O)cc1 (stereo not given)	-9.4%	-2.5	0.8%	-3.9	10.4µM*	-0.8%
Cc1ccccc1-c1nc(C(=O)NCC2CCCO2)cc2c1[nH]c1ccccc12 (stereo not given)	-12.8%	-2.2	?	-1.7	11.7µM*	-33.7%
Cc1ccc(NC(=O)NC(=S)NC(=O)c2ccccc2)cc1	-5.3%	48.3*	53.6%	87.7*	78.3%	-4.1%
CC1CCN(C(=O)Cn2nnc(-c3ccc(C(C)C)cc3)n2)CC1	2.6%	-4.5	7.6%	-4.8	?	4.6%
COc1ccc2sc(-c3ccc(N(C)C)cc3)c(C#CC(C)(C)O)c2c1	-1.0%	·	?	·	?	·
O=C(CSc1nc2nn(-c3ccccc3)c(=O)c-2c2n1CCCCC2)NCCc1ccccc1	-0.1%	-0.4	?	-10.7	?	·
Cc1cc2cc3c(=O)[nH]c(=O)[nH]c3nc2cc1C	2.7%	1.2	?	-7.3	-8.6%	-5.1%

Screening results: PubChem BioAssay, National Center for Advancing Translational Sciences (NCATS)
